This excerpt belongs to a sample that is enriched for hits.
IDE exosite FP = exo-site inhibitors of human insulin-degrading enzyme | purified IDE, FL-6b probe fluorescence polarization; stronger effect = lower value | z-score at 20 µM | 17,000 tested, 6.3% active;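 active = z-score of -3 or lower, meaning strong loss of probe binding signal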;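 also: His-tagged human IDE residues 42-1019 made in E. coli with 30 nM FL-6b probe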
Target sequence (P14735 42-1019 limits assumed): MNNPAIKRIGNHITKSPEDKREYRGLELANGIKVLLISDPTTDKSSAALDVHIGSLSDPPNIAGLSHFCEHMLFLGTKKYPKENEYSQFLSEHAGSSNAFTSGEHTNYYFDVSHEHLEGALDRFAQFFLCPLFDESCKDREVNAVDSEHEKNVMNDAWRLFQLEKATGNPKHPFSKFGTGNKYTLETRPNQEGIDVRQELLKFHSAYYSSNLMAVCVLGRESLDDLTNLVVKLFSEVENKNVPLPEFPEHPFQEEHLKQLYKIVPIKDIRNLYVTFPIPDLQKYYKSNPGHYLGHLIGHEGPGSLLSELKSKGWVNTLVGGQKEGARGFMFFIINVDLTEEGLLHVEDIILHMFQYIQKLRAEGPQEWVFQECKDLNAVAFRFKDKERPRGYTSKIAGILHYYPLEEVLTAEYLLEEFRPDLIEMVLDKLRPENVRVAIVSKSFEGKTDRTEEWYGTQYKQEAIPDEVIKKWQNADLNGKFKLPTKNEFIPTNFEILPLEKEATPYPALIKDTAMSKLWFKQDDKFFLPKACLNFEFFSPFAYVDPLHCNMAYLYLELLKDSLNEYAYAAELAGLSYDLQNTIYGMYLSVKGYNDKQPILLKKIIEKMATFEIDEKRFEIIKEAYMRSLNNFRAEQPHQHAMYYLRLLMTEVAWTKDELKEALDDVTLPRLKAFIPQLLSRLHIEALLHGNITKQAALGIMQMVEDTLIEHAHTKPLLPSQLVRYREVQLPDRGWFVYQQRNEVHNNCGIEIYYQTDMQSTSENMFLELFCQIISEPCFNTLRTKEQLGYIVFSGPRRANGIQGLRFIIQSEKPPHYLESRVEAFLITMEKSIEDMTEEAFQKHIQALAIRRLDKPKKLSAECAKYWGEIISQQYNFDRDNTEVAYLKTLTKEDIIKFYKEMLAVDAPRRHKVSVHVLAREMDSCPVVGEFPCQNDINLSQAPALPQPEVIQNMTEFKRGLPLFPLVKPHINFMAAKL
Numbers without * were called inactive.

SMILES	IDE exosite FP
CN1c2ccc(Br)cc2[C@H]2[C@H](CCN2C(=O)CN2CCOCC2)[C@H]1CO	2.63
COc1ccccc1-c1ccc2c(c1)[C@H]1[C@H](CCN1C(=O)CN1CCOCC1)[C@H](CO)N2C	-3.33*
CN1C(=O)c2cc(NC(=O)Nc3ccc(Cl)cc3)ccc2OC[C@H]2O[C@@H](CC(=O)NCCN3CCCCC3)CC[C@H]21	0.0604
Cc1ccccc1-c1ccc([C@@H]2[C@H](CO)N3CCCCN(S(=O)(=O)c4cn(C)cn4)C[C@@H]23)cc1	-15.7*
c1cncc(CN2C[C@@H]3N[C@H](C2)C3c2ccc(-c3cccnc3)cc2)c1 (stereo partly specified)	1.81
COc1ccc2c3c(n(C)c2c1)[C@@H](CO)N(S(C)(=O)=O)CC31CCN(C(=O)c2ccccn2)CC1	0.68
C/C=C/c1ccc([C@@H]2[C@@H](CO)N3C(=O)CN(C(=O)Cc4cccnc4)C[C@H]23)cc1	1.12
O=C(Nc1ccc(F)cc1)N1CC(=O)N2[C@H](CO)[C@H](c3ccc(-c4ccc(F)cc4)cc3)[C@@H]2C1	0.297
CN1C[C@H]2[C@@H](c3ccccc31)[C@H](CO)N2Cc1ccccc1Cl	-0.562
O=C(NC1CCCC1)N1CCCCN2[C@H](CO)[C@H](c3ccc(-c4ccncc4)cc3)[C@@H]2C1	4.73
COc1ccc2c3c([nH]c2c1)[C@H](CO)NCC31CN(Cc2cc(F)ccc2F)C1	-0.0423
CCC(=O)NC[C@H]1N[C@H](CO)[C@@H]1c1ccc(-c2ccccc2F)cc1	-0.798
COCC(=O)Nc1ccc2c(c1)C(=O)N(C)[C@H]1CC[C@@H](CC(=O)NCCCN(C)C)O[C@H]1CO2	-1.24
O=S(=O)(Cc1ccccc1)N1CCCCN2[C@@H](CO)[C@@H](c3ccc(C#Cc4ccccc4)cc3)[C@@H]2C1	3.27
Cc1noc(C)c1NC(=O)N1C[C@H](O)COC[C@H]2O[C@H](CC(=O)N[C@@H]3CCN(Cc4ccccc4)C3)CC[C@@H]21	-0.151
COc1cccc(S(=O)(=O)N2CCCCN3[C@H](C2)[C@@H](c2ccc(-c4ccccc4)cc2)[C@@H]3CO)c1	2.99
CN1C(=O)c2cc(NS(C)(=O)=O)ccc2OC[C@@H]2O[C@@H](CC(=O)N3CCOCC3)CC[C@@H]21	-5.06*
CC(C)NC(=O)Nc1ccc2c(c1)C(=O)N([C@H](C)CO)C[C@@H](C)[C@H](CN(C)C(=O)C1CCCCC1)OCCCC[C@H](C)O2	1.93
O=C(C1CCOCC1)N1C[C@@H]2N[C@H](C1)C2c1ccc(-c2cncnc2)cc1 (stereo partly specified)	3.12
COc1ccc(S(=O)(=O)Nc2ccc3c(c2)C(=O)N([C@H](C)CO)C[C@H](C)[C@H](CN(C)C(=O)Nc2c(C)noc2C)OCCCC[C@@H](C)O3)cc1	-0.133
Cc1ccccc1-c1ccc([C@@H]2[C@@H](CO)N3CCCCN(C(=O)Nc4ccc(F)cc4)C[C@@H]23)cc1	0.287
CCCNC(=O)N(C)C[C@H]1Oc2cc(C#C[C@H](C)O)ccc2S(=O)(=O)N([C@H](C)CO)C[C@H]1C	1.31
COc1ccccc1-c1ccc([C@H]2[C@@H](CO)N3CCCCN(C(=O)c4cccnc4)C[C@H]23)cc1	-12.8*
O=C(Cc1ccccn1)N[C@@H]1CC[C@H](CCNS(=O)(=O)c2cccc(F)c2)O[C@H]1CO	0.463
O=C1[C@H](Cc2ccc(C(F)(F)F)cc2)CCn2nncc2COC[C@H]2CCCCN12	2.36
SMILES	IDE exosite FP
CC(C)CC#Cc1ccc([C@@H]2[C@H]3CN(C(=O)c4ccccn4)CC(=O)N3[C@H]2CO)cc1	1.18
CCC(=O)N1CCCCN2[C@H](C1)[C@@H](c1ccc(-c3cccc(C#N)c3)cc1)[C@@H]2CO	0.361
O=C(C1CC1)N1CC(=O)N2[C@H](C1)[C@H](c1ccc(C#Cc3cccc(F)c3)cc1)[C@@H]2CO	-6.09*
O=C(C1CCC1)N1CC(=O)N2[C@H](CO)[C@@H](c3ccc(C#Cc4cccc(F)c4)cc3)[C@@H]2C1	-4.44*
Cc1cccc(-c2ccc([C@H]3[C@@H](CO)N4CCCCN(CCC(F)(F)F)C[C@@H]34)cc2)c1	0.47
O=C(c1cccnc1)N1CC(=O)N2[C@H](CO)[C@@H](c3ccc(-c4cccnc4)cc3)[C@@H]2C1	-1.88
CCC(=O)N1CC[C@@H]2[C@@H](CO)Nc3ccc(C#Cc4ccccc4F)cc3[C@@H]21	0.849
O=C(Nc1ccccc1F)N1CC(=O)N2[C@H](C1)[C@H](c1ccc(C#Cc3ccccc3)cc1)[C@@H]2CO	-4.1*
Cc1cccc(-c2ccc([C@@H]3[C@H]4CN(C(=O)Cc5ccccn5)CC(=O)N4[C@H]3CO)cc2)c1	-14.9*
COc1ccccc1-c1ccc([C@H]2[C@@H](CO)N3CCCCN(C(=O)c4ccncc4)C[C@@H]23)cc1	-1.11
CCC(=O)N1CC2(C1)[C@@H](c1ccc(-c3cccc(C)c3)cc1)[C@H](CO)N2S(C)(=O)=O	-0.916
OC[C@@H]1[C@H](c2ccc(C#Cc3ccccc3F)cc2)[C@@H]2CN(Cc3cncnc3)CCCCN12	-3.51*
COc1cccc(-c2ccc(C3[C@H]4CNC[C@@H]3N4C(=O)Nc3ccccc3OC)cc2)c1 (stereo partly specified)	-3.87*
Cc1ccc(-c2ccc([C@H]3[C@@H](CO)N4C(=O)CN(C(=O)c5ccccc5)C[C@@H]34)cc2)cc1	1.3
C[C@H]1CN([C@@H](C)CO)C(=O)c2ccccc2-c2ccccc2CO[C@@H]1CN(C)C(=O)Nc1ccnc(N2CCOCC2)c1	-0.978
CCC(=O)N1[C@H](CNC(=O)COC)[C@H](c2ccc(-c3ccccc3)cc2)[C@@H]1CO	-2.81
O=C(c1cccc(F)c1)N1CC(=O)N2[C@@H](CO)[C@H](c3ccc(-c4ccccc4)cc3)[C@@H]2C1	2.42
Cc1ccc(-c2ccc([C@@H]3[C@H](CO)N4C(=O)CN(C(=O)c5ccncc5)C[C@@H]34)cc2)cc1	1.83
O=C(Cc1ccccn1)N1CC2(C1)[C@H](c1ccccc1)[C@@H](CO)N2C(=O)c1ccncc1	-3.71*
OC[C@H]1[C@H](c2ccc(Br)cc2)[C@@H]2CN(Cc3cncnc3)CCCCN12	2.8
CC(=O)N1CCCCN2[C@@H](CO)[C@@H](c3ccc(-c4ccccc4)cc3)[C@@H]2C1	-1.84
O=C(Nc1ccccc1F)N1CC(=O)N2[C@H](C1)[C@H](c1ccc(C#CC3CCCC3)cc1)[C@@H]2CO	1.81
CCC(=O)N1[C@H](CO)[C@@H](c2ccc(-c3cccc(F)c3)cc2)[C@H]1CNC(C)=O	4.78
CC(C)NC(=O)N1CCCCN2[C@H](CO)[C@@H](c3ccc(Br)cc3)[C@@H]2C1	1.68
N#C[C@H]1[C@@H](c2ccc(C#Cc3ccccc3F)cc2)[C@H](CO)N1C(=O)C1CCC1	0.223
SMILES	IDE exosite FP
OC[C@H]1[C@@H](c2ccc(C#Cc3cccnc3)cc2)[C@@H]2CN(Cc3ccccc3F)CCCCN12	0.109
O=C(C[C@H]1C=C[C@H](NC(=O)C2CCC2)[C@@H](CO)O1)NC1CCCCC1	-0.438
O=C(Cc1ccccc1)N1CC(=O)N2[C@H](C1)[C@H](c1ccc(C#CCc3ccccc3)cc1)[C@@H]2CO	-3.58*
O=C(C1CCCC1)N1CC(=O)N2[C@H](CO)[C@H](c3ccc(C#CC4CCCC4)cc3)[C@@H]2C1	1.96
CO[C@@H]1CC[C@H]2CCOc3ccc(C#N)cc3C(=O)N(C)[C@H](C)C(=O)N(C)C[C@H]1O2	0.867
O=C(c1cccnc1)N1CC(=O)N2[C@H](C1)[C@@H](c1ccc(-c3ccccc3F)cc1)[C@@H]2CO	-2.73
CC(C)[C@H]1COCc2cn(nn2)CCC[C@H](C)C(=O)N1	1.94
